# Bioassay records from PubChem BioAssay.
# mut p53 SMM = binders of human mutant p53, primary screen, biochemical, small molecule microarray, anti-GST fluorescence; mutant tumor protein p53 (GST-tagged), Homo sapiens; small molecule microarray binding; calls only; hit rate 0.4% among 17,000; AID 624136, 2012;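 active = compounds whose four printed spots each glow above background more than chance allows, each with a p-value under 7%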
# STAT3 binder = STAT3 binders, primary screen, biochemical, small molecule microarray, single point, set 2; Signal transducer and activator of transcription 3 (Homo sapiens), P40763; His-STAT3 binding, anti-His fluorescence; calls only; hit rate 0.2% among 17,000; AID 624138, 2012;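 active = compounds whose four printed spots each show fluorescence over background unusually high for their array block, chance value under 7%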
# mut p53 react = mutant p53 pathway re-activators, primary screen, cell-based, SW480, luciferase, single point, HTS; SW480 PUMA-promoter luciferase, p53 mutant reactivation; activation, % at 9.98 µM; hit rate 1.5% among 28,000; in the data active = activation above about 52%
# NFkB SMM = binders of NF-kB p50 subunit, primary screen, biochemical, small molecule microarray, anti-His fluorescence; Nuclear factor NF-kappa-B p105 subunit (Homo sapiens), P19838; anti-His fluorescence binding; calls only; hit rate 1.3% among 17,000; AID 624139, 2012;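 active = spot fluorescence over background significantly raised, with a chance value under 7% in all four replicate spots of the compound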;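 also: probe protein is his-tagged human p50 processed subunit at 1 µg/ml; raw spot fluorescence signals with no normalization applied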
# Target sequence (P19838 1-433 limits assumed): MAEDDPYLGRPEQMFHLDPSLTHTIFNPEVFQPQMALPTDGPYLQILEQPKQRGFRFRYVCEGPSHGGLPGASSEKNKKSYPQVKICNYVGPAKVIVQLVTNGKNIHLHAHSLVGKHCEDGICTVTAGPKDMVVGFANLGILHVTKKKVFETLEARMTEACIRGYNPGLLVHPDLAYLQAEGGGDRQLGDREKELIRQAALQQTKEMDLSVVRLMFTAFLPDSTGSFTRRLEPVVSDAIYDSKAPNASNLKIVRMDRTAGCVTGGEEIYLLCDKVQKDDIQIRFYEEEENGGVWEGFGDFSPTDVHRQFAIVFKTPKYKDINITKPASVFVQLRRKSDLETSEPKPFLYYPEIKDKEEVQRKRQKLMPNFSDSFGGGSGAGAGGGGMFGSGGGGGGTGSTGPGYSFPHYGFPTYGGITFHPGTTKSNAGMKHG
# c-Myc SMM = binders of human c-Myc, primary screen, biochemical, small molecule microarray, anti-His fluorescence; Myc proto-oncogene protein (Homo sapiens), P01106; His-c-Myc binding; calls only; hit rate 1.5% among 17,000; AID 624141, 2012;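 active = spot fluorescence over background with P-value below 7% in all four replicate spots, showing protein binding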;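 also: score is binary with 100 for all four spots passing and 0 otherwise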
# * hit, by the source's call; i = inactive; nt = no result given; + = active, no number. In the library only some 2.6% were active in any assay of this set; here they are far more common.
SMILES,mut p53 SMM,STAT3 binder,mut p53 react,NFkB SMM,c-Myc SMM
C[C@@H]1CN([C@H](C)CO)C(=O)c2cccc(NC(=O)NC3CCCCC3)c2O[C@@H]1CN(C)C(=O)Nc1ccc(C(F)(F)F)cc1,i,i,-17,i,i
COc1cccc(-c2nnc(SCC(=O)Nc3cccc([N+](=O)[O-])c3)n2C)c1,nt,nt,9,nt,nt
Cc1cc(-c2ccccc2)nc(SCC(=O)O)n1,nt,nt,4,nt,nt
CC(C)c1onc(-c2c(Cl)cccc2Cl)c1COc1ccc(/C=C/c2cccc(C(=O)O)c2)c(Cl)c1,i,i,67*,i,i
CS(=O)(=O)N(CC(=O)Nc1cc(Cl)ccc1Cl)c1cccc([N+](=O)[O-])c1,nt,nt,-9,nt,nt
CC(C)NC(=O)N(C)C[C@@H]1OCCCC[C@@H](C)Oc2ccc(NC(=O)c3ccccc3)cc2C(=O)N([C@@H](C)CO)C[C@@H]1C,i,i,8,i,i
COc1ccc2c(C)nc(Nc3nc(C)cc(=O)[nH]3)nc2c1,nt,nt,73*,nt,nt
Cc1ccc(-c2noc(CSc3nnc(C)n3-c3cccc(C)c3)n2)cc1,nt,nt,2,nt,nt
Cc1ccc(OCC(=O)Nc2ccc(C)cc2[N+](=O)[O-])c(C)c1,i,i,89*,i,i
CC(=O)CCc1ccc(Oc2ccc(C(F)(F)F)cn2)cc1,i,i,65*,i,i
O=C(CCN1C(=O)C2C3C=CC(C4CC34)C2C1=O)Nc1ccc(F)cc1 (stereo not drawn),nt,nt,-12,nt,nt
Fc1cccc(/C=N/N=C/c2cccc(F)c2)c1,i,i,88*,i,i
O=C(CN1C(=O)c2ccccc2C1=O)Nc1ccc2c(c1)C(=O)NC2=O,i,i,3,i,i
Cc1ccc(NC(=O)C(C)Oc2ccc(Cl)cc2Cl)c([N+](=O)[O-])c1 (stereo not drawn),i,i,77*,i,i
COc1ccc(NC(=O)COc2cc(C)cc(C)c2C)c([N+](=O)[O-])c1,nt,nt,-7,nt,nt
C[C@@H]1CCCCO[C@@H](CN(C)S(=O)(=O)c2ccccc2)[C@H](C)CN([C@H](C)CO)C(=O)c2cc(N(C)C)ccc2O1,i,i,-21,i,i
O=C(Nc1ccccc1C(=O)NCCOc1ccccc1)c1ccccc1I,i,i,-1,i,i
COc1ccccc1/C=C/C(=O)N1CCCC(c2ccccc2)C1 (stereo not drawn),nt,nt,101*,nt,nt
C[C@@H]1O[C@@H](O[C@H]2[C@H](O[C@H]3CC[C@@]4(C)C(CC[C@]5(C)C4CC=C4C6CC(C)(C)CC[C@]6(C(=O)O[C@@H]6O[C@H](CO[C@@H]7O[C@H](CO)[C@@H](O[C@@H]8O[C@@H](C)[C@H](O)[C@@H](O)[C@H]8O)[C@H](O)[C@H]7O)[C@@H](O)[C@H](O)[C@H]6O)CC[C@]45C)C3(C)C)OC[C@H](O)[C@@H]2O)[C@H](O)[C@H](O)[C@H]1O (stereo partly drawn),i,i,-19,i,i
O=C(COc1ccc(Cl)cc1CO)Nc1ccccc1F,i,i,128*,i,i
Cn1c(=O)c2c(ncn2CCCN)n(C)c1=O,i,i,-5,i,i
O=C1O[C@H](c2ccccc2)[C@H](c2ccccc2)N2[C@H]1[C@@H](C(=O)N1CCCCCCC1)[C@]1(C(=O)Nc3ccc(C#CC4=CCCCC4)cc31)[C@H]2c1ccccc1OCCO,+,i,nt,+,+
COc1ccc(OC)c(S(=O)(=O)N2CCC(C(=O)Nc3c(C)cc(C)cc3C)CC2)c1,nt,nt,-9,nt,nt
C[C@H]1CN([C@@H](C)CO)C(=O)c2cccc(NC(=O)NC3CCCCC3)c2O[C@H]1CN(C)S(=O)(=O)c1ccc(Cl)cc1,i,i,-19,i,+
COCCNC(=O)c1cc(-c2cccnc2)nc2ccc(Br)cc12,i,i,12,i,i
SMILES,mut p53 SMM,STAT3 binder,mut p53 react,NFkB SMM,c-Myc SMM
Cc1nc2cc(NC(=O)NCc3ccco3)ccc2o1,i,i,58*,i,i
COC(=O)[C@H]1CC[C@H](OC(C)=O)[C@]2(C)CC[C@@H](C(C)C)[C@@H](OC(=O)/C=C/c3ccccc3)C12 (stereo partly drawn),i,i,0,+,+
COc1ccccc1CCNC(=O)c1cc(-c2ccc(C)o2)nc2ccccc12,nt,nt,11,nt,nt
C[C@H](CO)N1C[C@H](C)[C@H](CN(C)C(=O)Nc2ccccc2)Oc2ncc(-c3cccc(C(F)(F)F)c3)cc2C1=O,i,i,0,+,+
COc1ccc(S(=O)(=O)Nc2cccc3c2O[C@H](CN(C)Cc2ccc(C(F)(F)F)cc2)[C@@H](C)CN([C@@H](C)CO)C3=O)cc1,i,i,-2,i,i
COC(=O)Cc1c(C)c2cc(Cl)c(OC(C)C(C)=O)cc2oc1=O (stereo not drawn),i,i,68*,i,i
CCOC(=O)c1c(NC(=S)Nc2nc(C)cc(C)n2)sc2c1CCCCCC2,i,i,-8,i,i
Nc1nc(SCC(=O)c2ccccc2)nc2sc3c(c12)CCC3,nt,nt,113*,nt,nt
Cc1cccc(OCC(=O)Nc2ccccc2CO)c1C,nt,nt,69*,nt,nt
COc1ccc(-c2nc3ccccc3o2)cc1NC(=O)COc1ccc(C(C)C)cc1,i,i,42,i,i
CCCC(=O)n1nc(-c2ccc(Cl)cc2)nc1NCc1ccco1,nt,nt,107*,nt,nt
O=C(CSc1nnc(-c2cccs2)n1-c1ccccc1)Nc1ccccc1Cl,nt,nt,17,nt,nt
CC(C)NS(=O)(=O)c1ccc(OCC(=O)N2CCOCC2)cc1,nt,nt,-6,nt,nt
C[C@@H]1CC[C@]2(C)[C@H](CC[C@@H](O)[C@]2(C)O)[C@@]1(C)CC/C(=C/CO)CO,i,i,17,i,i
COc1ccc(-n2c(SCC(=O)c3ccc(Cl)cc3)nnc2-c2ccccc2)cc1,nt,nt,-4,nt,nt
CC/C=C\C/C=C\C/C=C\C/C=C\C/C=C\C/C=C\CCC(=O)O,i,i,-4,i,i
C[C@H]1CN([C@@H](C)CO)C(=O)c2cccc(NC(=O)NC3CCCCC3)c2O[C@@H]1CN(C)C(=O)Nc1ccc(C(F)(F)F)cc1,i,i,-4,+,+
O=C(CC1OCCN(Cc2ccccc2)C1=O)Nc1cccc(Cl)c1 (stereo not drawn),nt,nt,-2,nt,nt
CC(C)OC(=O)CSc1nc2c(cc1C#N)CCCCC2,nt,nt,98*,nt,nt
C=C1c2c(Cl)ccc(O)c2C(=O)C2C(=O)[C@]3(O)C(=O)C(C(N)=O)C(=O)[C@@H](N(C)C)[C@@H]3[C@@H](O)C12 (stereo partly drawn),i,i,-17,i,i
Cc1ccc([N+](=O)[O-])c(OCCCSc2ncccn2)c1,nt,nt,67*,nt,nt
COc1ccccc1CN1CC(C(=O)O)CC1=O (stereo not drawn),i,i,-1,i,+
C[C@H](CO)N1C[C@H](C)[C@H](CN(C)S(=O)(=O)c2ccccc2)OCCCC[C@H](C)Oc2ccc(N(C)C)cc2C1=O,+,i,-2,+,i
COC(=O)C(CC#Cc1ccc2c(c1)[C@]1(C(=O)N2)[C@H](c2ccc(OCCO)cc2)N2[C@H](c3ccccc3)[C@H](c3ccccc3)OC(=O)[C@H]2[C@@H]1C(=O)N1CCN(c2ncccn2)CC1)C(=O)OC,i,i,nt,i,i
COc1ccc(S(=O)(=O)N(C)CC(=O)O)cc1,i,i,-11,i,+
Cc1ccc(-c2cnc(-c3ccc(Br)cc3)o2)cc1,nt,nt,72*,nt,nt
